Source: PubChem BioAssay (several laboratories)
An excerpt weighted towards active compounds, which were near 3.9% of everything screened.
AHR act: activators of human aryl hydrocarbon receptor. P35869. AHR-responsive luciferase reporter cells, luminescence. activation, % at 5 µM. 320,000 compounds, 2.5% hits. AID 2796; in the data active = activation above about 47%;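 also: 0% = vehicle wells and 100% = reference agonist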
PLC-gamma1 inh: PLC-gamma1 (human) inhibition, primary screen; 370,000 compounds, 0.84% hits; AID 720700; P19174; purified PLC-gamma1, fluorogenic substrate, fluorescence; inhibition, % at 12.2 µM; in the data active = inhibition above about 9.5%
HGIII-sPLA2 inh: Blocks human group III sPLA2 activity; QFRET BODIPY PC-A2 liposome hydrolysis, fluorescence; inhibition, % at 12.2 µM; 370,000 compounds, 0.56% hits; AID 743126;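 active = inhibition above mean plus 3 SD of compounds lying within the high and low control bounds, cut at about 19% in these data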;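 also: 0% = median of test compound wells and 100% = no enzyme DMSO wells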
HIF act: HIF pathway transcriptional activation. U2OS HRE-luciferase reporter, luminescence; normalized: DMSO 0%, desferrioxamine 100%. activation, % at 7.5 µM (by protocol). 300,000 compounds, 0.32% hits. AID 1910;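 active = mean activation of at least 10% of the iron chelator positive control signal, with at least half of replicates also reaching 10%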
Yeast superoxide: caloric restriction mimetics inhibiting age-related superoxide in yeast; AID 2690; superoxide response (% of plate mean), % at 10 µM; 330,000 compounds, 0.18% hits; S. cerevisiae aged cells, superoxide DHE fluorescence; hits give low values;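 active = superoxide response under a set limit, about three screen SD below normal, cut at about 65% in these data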;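 also: yeast aged for seven days with compound at 30 °C before DHE staining; 100% = average MFI of all compound-treated wells on the plate with controls excluded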
PLC-beta3 inh: PLC-beta3 (human) inhibition, primary screen; Q01970; inhibition, % at 12.2 µM; 370,000 compounds, 0.18% hits; Purified PLC-beta3, fluorogenic substrate, fluorescence; in the data active = inhibition above about 11%;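 also: 0% = median of compound wells on plate and 100% = full blocker control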
* hit, by the source's call; i = inactive; / = no result given.

SMILES	AHR act	PLC-gamma1 inh	HGIII-sPLA2 inh	HIF act	Yeast superoxide	PLC-beta3 inh
Cc1cc(C)nc(NC(=NCCc2c[nH]c3ccccc23)NC(=O)Nc2ccc(Cl)c(Cl)c2)n1	5.5	0.1	-0.7	0.0	103.5	1.6
C/C(=C\C(=O)OCC(=O)NCc1ccccc1)C(=O)OCC(=O)NCc1ccccc1	-1.7	0.8	-3.8	440.9*	87.9	1.3
CCCNC(=S)Nc1cc2oc3ccccc3c2cc1OC	52.6*	-0.8	2.4	1.4	103.1	-7.8
C(=N\Nc1nc(Nc2ccccc2)nc(N2CCOCC2)n1)/c1c[nH]c2ccccc12	39.4	4.3	-23.2	-0.3	98.4	2.0
CC1CCN(Cc2c(C(=O)N/N=C/c3cc(Br)ccc3O)nnn2-c2nonc2N)CC1	4.9	-2.0	-1.1	53.4*	99.9	-14.5
COc1cccc(CNC(=S)OC2CCC23CCC(c2ccccc2)CC3)c1 (configuration not stated)	/	-1.0	1.6	/	/	-3.8
COc1ccc2[nH]cc(C(=O)NCCc3ccccc3)c(=O)c2c1	74.4*	2.0	-5.1	2.2	101.9	-9.2
NNC(=O)c1ccc(COc2cccc3ccccc23)o1	68.8*	-10.9	-8.2	1.0	111.6	-15.0
CCCC(=O)Nc1nn(C)c2nc3ccc(C)cc3cc12	7.2	-85.7	-1.2	1.3	96.0	-103.3
COc1ccc(-c2csc(NC(=O)CCN3C(=O)C4CC=CCC4C3=O)n2)cc1OC (configuration not stated)	11.5	-1.8	-2.0	-0.2	87.8	-12.3
c1ccc(COc2ccc(-c3sc(Nc4ccccc4)n[n+]3-c3ccccc3)cc2)cc1	79.9*	/	/	-3.5	95.0	/
CC1CCCN(C(=O)COc2ccc3c(c2)OCO3)C1 (configuration not stated)	51.7*	-0.7	1.5	2.1	98.6	-1.9
CN(C)c1ccc(/C=C/c2ccc3ccccc3[n+]2C)cc1	-5.4	-1.1	19.5*	6.7	97.0	0.2
COc1ccc(OC)c(NC(=O)Nc2ccc(O)c3ccccc23)c1	48.6*	-19.2	-5.6	-0.7	121.2	-33.3
Cn1c(Cn2c(=O)sc3ccccc32)nnc1SCC(=O)NCc1ccc2c(c1)OCO2	0.5	3.6	5.1	-0.2	104.4	4.5
COc1ccc(CN2CCNC(=O)C2CC(=O)NCc2csc(C(C)C)n2)c(OC)c1 (configuration not stated)	47.3*	-3.8	-6.3	0.3	107.8	1.6
CN1C(C(=O)NCc2cccc(C(F)(F)F)c2)CC2Cn3c(nc4cc(Cl)c(Cl)cc43)C21 (configuration not stated)	2.3	0.6	-1.3	-1.0	100.9	-1.6
COc1ccc(Cl)cc1N1C(=NC(=O)C2CCCCC2)SC2CS(=O)(=O)CC21 (configuration not stated)	1.3	-2.3	4.0	-0.3	89.2	-8.4
CNC(=S)Nc1cc2oc3ccccc3c2cc1OC	/	1.1	10.1	1.6	87.9	-2.8
COc1ccc(S(=O)(=O)NCc2ccc(C(=O)O)cc2)cc1	-1.4	3.3	9.3	-0.5	113.8	4.0
COc1ccc(N(CC(=O)NC2CCCCC2)S(=O)(=O)c2cccnc2)cc1	-0.7	-0.1	-3.1	-0.4	92.9	0.8
COc1cc(C#Cc2c(-c3cncn3C)n(C)c3ccc(-c4ccc(OC)nc4)cc23)cc(OC)c1	59.5*	-29.1	9.5	/	113.6	-41.9
CC(C(=O)Nc1ccccc1-c1ccccc1)N1CCN(C(=O)c2ccccc2)CC1 (configuration not stated)	1.5	-0.9	-2.3	33.7*	93.0	1.2
COCCN=c1scc(-c2ccccc2)n1/N=C/c1c[nH]c2ccccc12	54.8*	-2.2	-3.1	0.5	102.7	-0.6
CCCCCCCCN1C(=O)[C@@H](CC(=O)N2CCCC2)C[C@@]2(C(=O)OC)C1=C[C@H](C(C)C)O[C@@H]2C1CC1	/	-0.7	-2.7	/	/	4.0
SMILES	AHR act	PLC-gamma1 inh	HGIII-sPLA2 inh	HIF act	Yeast superoxide	PLC-beta3 inh
O=C(N/N=C/c1cccnc1)c1ccccc1Cl	5.8	0.9	-1.5	1.7	124.6	-2.5
CCCCn1nnnc1SCC(=O)NNC(=O)c1ccco1	-1.8	0.3	-0.5	-0.4	99.2	3.9
Cc1nc(-n2[nH]c3c(c2=O)CCCC3)[nH]c(=O)c1Cc1ccccc1	2.6	-88.8	0.7	12.5*	108.3	-116.7
O=C(Nc1cccc(C(F)(F)F)c1)c1ccco1	-0.9	-1.9	-0.2	0.4	88.2	1.8
COc1ccc(C)cc1NC(=O)c1nn(C)cc1Br	60.0*	2.8	1.1	-0.4	81.6	-4.3
COc1ccc(-c2cn3c4c(sc3n2)CCCC4)cc1	68.2*	0.6	-3.4	-0.4	104.5	1.4
O=C1C(=Cc2ccco2)CCC1=Cc1ccco1	/	11.1*	-3.5	/	/	-3.9
CCn1nnnc1SCC(=O)Nc1ccc2c(c1)OCO2	37.1	1.9	3.9	0.5	91.1	1.9
CCOC(=O)c1[nH]c(=S)n(Cc2ccccc2)c1C(=O)OCC	/	-21.3	17.6	/	/	-24.1
Cc1ccc(C)c(C(=O)NC(C)c2ccc(-n3ccnc3)cc2)c1 (configuration not stated)	78.2*	-0.6	1.8	1.2	/	-4.9
COc1cc(/C=C/c2ccc3cccc(OC)c3n2)c(O)c([N+](=O)[O-])c1	12.0	-0.8	10.9	-0.6	101.3	-1.2
Cc1[nH]nc(-c2ccc(OCc3cnn(-c4ccccc4)c3)cc2O)c1Oc1ccccc1F	49.9*	2.2	-6.1	-0.4	92.1	0.9
Cc1onc(-c2ccccc2)c1NC(=O)N(Cc1ccccc1)C(C)C	-0.1	4.9	2.6	55.4*	88.2	-3.6
Cc1ccc(OCc2ccc(C(=O)NN)o2)cc1C	63.5*	-1.5	-0.8	1.0	92.4	-8.6
CCn1c(Cc2cccs2)nnc1SCC(=O)Nc1ccc2c(c1)OCCO2	/	-3.0	-2.7	/	/	-1.9
Cn1c(C(=O)O)cc2cc(F)ccc21	54.0*	3.4	-0.9	0.1	117.9	1.1
COc1ccc(OC)c(NC(=O)CCCCCn2nnc3ccccc3c2=O)c1	0.7	1.1	1.5	0.4	94.1	-3.5
Cc1nn2c3ccccc3nc2c2ccccc12	58.6*	-161.2	0.5	1.7	102.1	-189.4
COc1ccc2c(c1)CN1CN(CC(C)C)S(=O)(=O)CC21 (configuration not stated)	/	-11.3	7.7	/	/	-14.5
COC(=O)[C@]12C[C@H](CC(=O)NCCCCc3ccccc3)C(=O)N(Cc3ccccc3)C1=C[C@H](COCc1ccccc1)O[C@@H]2C	/	1.3	-18.6	/	/	1.8
N#Cc1c(NC(=O)c2ccc(Cn3cc(Br)cn3)o2)sc2c1CCCCCC2	69.5*	-90.7	0.4	-0.3	80.5	-127.7
N#Cc1ccccc1OCC(=O)NCCNC(=O)COc1ccccc1C#N	7.1	-2.6	7.1	0.8	86.2	-5.5
COc1ccccc1-c1noc(-c2ccccc2C(=O)Nc2ccccc2)n1	47.1*	1.1	8.1	-0.2	101.8	1.3
CCN(CC)C(=O)C1=C(C)N(CCCN2CCCC2=O)C(=O)C(CC(=O)NCc2ccco2)C1 (configuration not stated)	/	4.4	6.8	/	/	-0.1
Cc1cc(N2CCCC2)nc(SCC(=O)c2ccccc2)n1	20.0	1.2	-30.6	1.5	111.1	3.2
Cc1ccc2[nH]c(=O)c(-c3noc(C(C)C)n3)cc2c1	54.9*	-42.5	-0.4	-0.1	101.6	-51.9
C/C(=N\NC(=O)c1cc(-c2cccc([N+](=O)[O-])c2)n[nH]1)c1ccc(F)cc1	18.9	-0.5	-3.1	3.1	88.5	-4.6
CCOC(=O)c1c(C)[nH]c(C)c1S(=O)(=O)N(C)CC(=O)Nc1cc(C)ccc1OC	55.2*	2.4	-0.4	/	110.4	-1.6
